Results from PubChem BioAssay AID488841 (Sanford-Burnham Center for Chemical Genomics, 2010).
In all, about 1,400 compounds went through this assay and about 380 (27%) were called active.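 How the source made its calls: active means mean inhibition above 50% across duplicate retests at 10 µM; inactive means the rest.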 The list shows a part of the results.

assay: yeast NALP1 reporter signal suppression – S. cerevisiae, luminescence, single concentration, NALP1 inhibitor project, confirmation (AID 488841);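 further: plate controls were DMSO in galactose medium for no effect and cells in plain SD medium for full effect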; settings: S. cerevisiae NALP1/ASC/Caspase-1 reporter, beta-gal luminescence; at 10 µM; hits give high values

inhibition, active:
CC1CCCN(CCCOc2ccc(Cl)cc2Br)C1 (configuration not stated) 56.8%
OC(COc1ccc2c(c1)CCC2)CN1CCN(c2ccccc2F)CC1 (configuration not stated) 73.8%
CN(C)CCN(C(=O)/C=C/c1cccs1)c1nc2c(F)cc(F)cc2s1 51.6%
O=C(CSCc1cnn(-c2ccccc2)c1-n1cccc1)NCc1ccc2c(c1)OCO2 50%
CC[n+]1c(/C=C2\Sc3ccccc3N2C)ccc2cccc(C)c21 96.8%
Cc1[nH]n(-c2ccccc2)c(=O)c1C(C[N+](=O)[O-])c1ccc(Br)cc1 (configuration not stated) 66.2%
Cc1ccc(C(=O)NCCSCc2ccccc2)cc1[N+](=O)[O-] 52.6%
CC[n+]1c(/C=C/N(C)c2ccccc2)n(-c2ccccc2)c2ccc(-c3nc4ccccc4s3)cc21 55.8%
CCCCCCCCCCCCCCCC[n+]1ccc(/C=N/O)cc1 82%
CC(C)C(=O)Nc1ccc(Nc2ccccc2)cc1 58.4%
O=C(Nc1ccc2oc(-c3ccccc3)nc2c1)c1ccco1 86.7%
O=C1CC(Sc2nnnn2-c2ccccc2)C(=O)N1c1cccc(Cl)c1 (configuration not stated) 59.5%
CN(C)c1ccc(NC(=O)COC(=O)c2cc(Cl)ccc2[N+](=O)[O-])cc1 62.9%
Cc1cccc(NCc2nc3ccccc3n2C)c1 66%

inhibition, inactive:
COc1cccc(OCc2ccc(C(=O)NCC3CCCO3)cc2)c1 (configuration not stated) 36.2%
CCOc1ccc(OCCCCn2ccnc2)cc1 34.5%
O=C(COc1cccc2ccccc12)N1CCN(c2ccccc2)CC1 48.1%
Cc1cc(Cl)c(OCCCN2CCCCC2)c(Br)c1 33.4%
C/C(=N\NC(=O)Nc1ccccc1)c1ccccc1 47.1%
O=C(CCCN1C(=O)c2ccccc2C1=O)Oc1ccc(Cl)cc1 37.3%
CC(/C=N/NC(=O)CSc1ccccn1)=C\c1ccc(C(C)C)cc1 26.2%
CCOc1ccc(NC(=O)CSc2nnc(C)n2Cc2ccccc2)cc1 26.8%
Cc1ccc2cc3cc(C(=O)NCCCN4CCc5ccccc5C4)oc3nc2c1 30.9%
Clc1ccc(SCCCCN2CCOCC2)cc1 33%
CCOC(=O)c1ccc(NC(=O)CSc2nnc(CNc3ccc(C)cc3)n2C)cc1 32.1%
O=[N+]([O-])c1ccc2nc(-c3ccccn3)[nH]c2c1 47.6%
CCn1c(N2CCN(C(=O)C34CC5CC(CC(C5)C3)C4)CC2)nc2ccccc21 44.6%
Cc1cccc(C)c1OCC(=O)Nn1c(=O)[nH]c2ccccc2c1=O 32.6%
Cn1ncc(S(=O)(=O)Cc2ccccc2)c(Cl)c1=O 21.1%
O=C(Nc1cccnc1)Nc1ccc2c(c1)OCO2 32.1%
Cc1c(C)c2cc(Cl)c(O)c(CN3CCCCC3)c2oc1=O 31.9%
CC(C)c1ccc(NCCC(=O)c2cccs2)cc1 44.8%
CCCc1nn(C)c(C(=O)Nc2cccc(C)c2)c1Cl 42.2%
CN(C)c1ccc(N2C(=O)CC(Sc3ccccc3C(=O)O)C2=O)cc1 (configuration not stated) 24.6%
O=C(Cc1ccc(-n2c(=O)[nH]c3ccccc3c2=O)cc1)N1CCN(c2ccccc2)CC1 18.6%
CCSc1nnc(-c2cnn(-c3ccccc3)c2-n2cccc2)n1C 26.1%
O=S(=O)(CC12C3C4C5C1C2C(Br)(C43)C51OCCO1)c1ccccc1 (configuration not stated) 40%
CCOC(=O)c1c(C)n(C)c2cc(-c3ccc(C)cc3)c(O)cc12 24.9%
O=C(CN1CCOCC1)Nc1ccccc1Sc1ccc(Cl)cc1 32.2%
N#Cc1cccc(N=Cc2c(O)ccc3ccccc23)c1 24.8%
Cc1ccnc(NS(=O)(=O)c2ccc(NC(=O)CSc3nc(-c4ccccc4)cc(=O)[nH]3)cc2)n1 12.6%
O=C(CN(Cc1ccccc1)S(=O)(=O)c1ccc(S(=O)(=O)N2CCOCC2)cc1)Nc1ccccc1 27.6%
Cc1ccc(N2C(=N)/C(=C3/Nc4ccccc4S3)C(c3ccccc3)C2=O)cc1 (configuration not stated) 35.2%
FC(F)Oc1ccc(/C=N/c2c(-c3ccc(OC(F)F)cc3)nc3n2CCS3)cc1 31.2%
COC(=O)CSC1=C(C#N)C(=O)NC(c2ccccc2)S1 (configuration not stated) 28.1%
Cc1ccc(C)c(NC(=O)CSc2nnc(-c3ccccc3)o2)c1 32.8%
CCC(=O)N1CCc2cc(S(=O)(=O)N3CCc4ccccc43)ccc21 10.5%
COc1cc2c(cc1NC(=S)Nc1ccccc1C)oc1ccccc12 26.9%
CCc1ccc(NCc2nc(-c3ccccc3)no2)cc1 46.7%
Cc1nc2ccc(NC(=O)c3cc([N+](=O)[O-])cc([N+](=O)[O-])c3Cl)cc2s1 40.5%
O=C1CN(c2nnnn2-c2ccccc2)CCN1 35%
CC(CC(=O)Nc1cccc(Cl)c1)c1ccccc1 (configuration not stated) 42.7%
